Data: PubChem BioAssay (Tox21)
Where “and” joins values, the source holds several entries; their conditions need not be identical. Equal values may be shown once. Records with an inconclusive call do not appear. More than one record can exist for a structure, and the calls need not agree. Calls of active or inactive are those of the source. Unless noted, calls follow the shape of the dose curve; as a rule, active = well fitted curve in the direction sought with a large enough effect in the repeat runs; inconclusive = weak or mixed curves; inactive = no such curve, though single readings can be large; an effect the other way counts as inactive or inconclusive.

What was measured:
[1] = molecular target: Luciferin 4-monooxygenase (Photinus pyralis) (UniProt P08659); test: qHTS assay to identify small molecule inhibitors of firefly luciferase (AID 1224835); also: % is scaled to controls: 0 for no effect and ±100 for the full control effect; nearly all actives have a fitted effect of over 25% in size
Method in brief: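 Biochemical qHTS: compounds run as interplate titrations against purified firefly enzyme, with D-luciferin and ATP each at its KM concentration. Light output recorded by CCD imaging.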

[2] = qHTS assay to identify small molecule agonists of the constitutive androstane receptor (CAR) signaling pathway - cell viability counter screen (AID 1224836); also: % is scaled to controls: 0 for no effect and ±100 for the full control effect; nearly all actives have a fitted effect of over 45% in size
Method in brief: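 HepG2-CYP2B6-hCAR, 2500 cells/well, 4 h pre-incubation; cpd 15 conc + PK11195 0.75 uM final; 23 h, 37 C/5% CO2; CellTiter-Fluor, fluorescence.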

[3] = qHTS assay to identify small molecule antagonists of the constitutive androstane receptor (CAR) signaling pathway - cell viability counter screen (AID 1224837); also: % is scaled to controls: 0 for no effect and ±100 for the full control effect; nearly all actives have a fitted effect of over 45% in size
Method in brief: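 Cytotoxicity counter-screen: CellTiter-Fluor fluorescence after 23 h compound exposure (15-point qHTS) in double-stable HepG2-CYP2B6-hCAR cells, with 50 nM CITCO added.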

[4] = qHTS assay to identify small molecule antagonists of the estrogen related receptor signaling pathway with the pleiotropic PPARgamma coactivator (PGC) from Tox21 10K library - cell viability counter screen (AID 1224840; active = well fitted cell-killing curve with a large enough effect in the repeat runs, not every such curve was filed as active; also: % is scaled to controls: 0 for no effect and ±100 for the full control effect; nearly all actives have a fitted effect of over 40% in size)
Method in brief: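 Counter-screen for cytotoxicity: after 17.5 h compound exposure at 37 C, CellTiter-Fluor reagent added to PGC/ERR cells for 30 min and fluorescence read. Cells were seeded at 2,000 per well 6 h before dosing.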

[5] = qHTS assay to identify small molecule antagonists of the estrogen related receptor signaling pathway with the pleiotropic PPARgamma coactivator (PGC) from Tox21 10K library (AID 1224841; call rule not given here; also: actives are mostly falling curves and most rising ones were filed inactive; nearly all actives have a fitted effect of over 50% in size; also: potency is read from the fitted curve at half-maximal effect)
Method in brief: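 Luminescence (One-Glo, 30 min at room temperature) after 18 h compound treatment at 37 C of PGC/ERR reporter cells plated at 2,000 cells/well and settled 6 h beforehand.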

[6] = qHTS assay to identify small molecule agonists of the estrogen related receptor signaling pathway with the pleiotropic PPARgamma coactivator (PGC) from Tox21 10K library (AID 1224842); also: % is scaled to controls: 0 for no effect and ±100 for the full control effect; nearly all actives have a fitted effect of over 15% in size
Method in brief: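 PGC/ERR reporter cell line, 2,000 cells per well, incubated 6 h at 37 C before 23 nL compound in DMSO was added. After 18 h at 37 C, One-Glo luminescence read following 30 min at room temperature.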

[7] = molecular target: Thyrotropin receptor (Homo sapiens) (UniProt P16473); test: qHTS assay to identify small molecule agonists of the thyroid stimulating hormone receptor (TSHR) signaling pathway (AID 1224843; calls by dose curve; also: % is scaled to controls: 0 for no effect and ±100 for the full control effect; nearly all actives have a fitted effect of over 45% in size)
Method in brief: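 HEK293/TSHR, 800 cells/well; cpd 30 min RT; add cAMP-d2 + anti-cAMP-cryptate, 1 h RT; fluorescence read on plate reader. 15-pt titration, n=3.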

[8] = qHTS assay to identify small molecule agonists of the hypoxia (HIF-1) signaling pathway - cell viability counter screen (AID 1224844; calls by dose curve; also: nearly all actives have a fitted effect of over 50% in size; also: potency is read from the fitted curve at half-maximal effect)
Method in brief: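 Cytotoxicity measured by CellTiter-Glo ATP luminescence in the wells also read for beta-lactamase signal. Cells were HRE-bla ME-180 (2,000/well, 0.5% dialyzed FBS), exposed to compounds for 17 h at 37C.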

[9] = qHTS assay to identify small molecule agonists of H2AX (AID 1224845; active = well fitted activation curve with a large enough effect in the signal ratio in the repeat runs, not every such curve was filed as active; the % refers to the signal ratio; also: potency is read from the fitted curve at half-maximal effect)
Method in brief: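 Wild-type CHO-K1 cells, plated overnight, exposed 3hr at 37C to 15 concentrations (0.76% DMSO final). Lysed, then HTRF anti-pH2AX (S139) cryptate and anti-H2AX-d2 antibodies, 24 hr room temperature; 665/620 nm emission read.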

[10] = qHTS assay to identify small molecule agonists of the hypoxia (HIF-1) signaling pathway (AID 1224846; active = well fitted activation curve with a large enough effect in the signal ratio in the repeat runs, not every such curve was filed as active; the % refers to the signal ratio; also: % is scaled to controls: 0 for no effect and ±100 for the full control effect)
Method in brief: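 Compounds added to ME-180 cells carrying hypoxia-response-element beta-lactamase reporter (0.5% dialyzed FBS, 5 h preplating), 17 h at 37C; agonist activity detected by CCF4-AM B/G FRET read-out.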

[11] = qHTS assay to identify small molecule agonists of H2AX - cell viability counter screen (AID 1224847; calls by dose curve; also: nearly all actives have a fitted effect of over 30% in size; also: potency is read from the fitted curve at half-maximal effect)
Method in brief: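 Cells plated first: CHO-K1, 1000 per well in 10% FBS medium, incubated overnight at 37C. Then 15-point compound titration added (final DMSO 0.76%) for 3 hr. Finally CellTiter-Glo added and luminescence read.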

[12] = qHTS assay to identify small molecule antagonists of the estrogen related receptor (ERR) signaling pathway from Tox21 library (AID 1224848); also: nearly all actives have a fitted effect of over 50% in size; also: potency is read from the fitted curve at half-maximal effect
Method in brief: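 Compounds dissolved in DMSO are pin-transferred onto ERR reporter cells (2,000 per well) that have settled for 6 h at 37 C. Plates then incubate 18 h at 37 C before ONE-Glo luciferase reagent and a luminescence read 30 min later.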

[13] = qHTS assay to identify small molecule agonists of the estrogen related receptor (ERR) signaling pathway from Tox21 library (AID 1224849; calls by dose curve; also: % is scaled to controls: 0 for no effect and ±100 for the full control effect; nearly all actives have a fitted effect of over 15% in size); conditions: ERR reporter cell line, ONE-Glo luciferase, 18 h
Method in brief: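 Luminescent agonist read-out (One-Glo, 30-minute room-temperature incubation) following 18-hour compound treatment at 37 C of the ERR cell line, which had been plated 6 hours before dosing.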

[14] = qHTS RealTime-Glo MT Cell Viability Assay in HepG2 cells - 24 hour (AID 1224867); also: % is scaled to controls: 0 for no effect and ±100 for the full control effect; nearly all actives have a fitted effect of over 50% in size
Method in brief: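 HepG2 cells were seeded at 600 cells/well together with NanoLuc luciferase and a cell-permeant prosubstrate, preincubated 5 h at 37 C/5% CO2, then pin-dosed with compounds in DMSO. Nonlytic luminescence from viable cells was read at each time point.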

[15] = qHTS RealTime-Glo MT Cell Viability Assay in HEK293 cells - 32 hour (AID 1224868); also: nearly all actives have a fitted effect of over 50% in size; also: potency is read from the fitted curve at half-maximal effect
Method in brief: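 HEK293 cells were seeded at 600 cells/well together with NanoLuc luciferase and cell-permeant prosubstrate, preincubated 5 h at 37 C/5% CO2, then given compound in DMSO by pintool. Luminescence from viable-cell prosubstrate reduction was read repeatedly over 40 h.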

[16] = A CellTox Green Cytotoxicity Assay to monitor cytotoxicity in HEK293 cells - 0 hour (AID 1224869)
Method in brief: (§1)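 Fluorescence from a DNA-binding dye excluded by viable cells was measured repeatedly in the same HEK293 wells (600 cells/well) during continuous compound exposure at 37 C. Each assay gives one read point: 0, 8, 16, 24, 32 or 40 h.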

[17] = qHTS RealTime-Glo MT Cell Viability Assay in HepG2 cells - 40 hour (AID 1224870)
Method in brief: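 HepG2 cells (600/well) mixed with RealTime-Glo MT reagent, settled 5 h at 37 C/5% CO2 before compound addition. Nonlytic NanoLuc luminescence from viable-cell prosubstrate reduction read repeatedly during 40 h treatment at 37 C.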

[18] = A CellTox Green Cytotoxicity Assay to monitor cytotoxicity in HEK293 cells - 40 hour (AID 1224871); also: % is scaled to controls: 0 for no effect and ±100 for the full control effect; nearly all actives have a fitted effect of over 45% in size
Method in brief: as §1

[19] = molecular target: Nuclear receptor subfamily 1 group I member 3 (Homo sapiens) (UniProt Q14994); test: qHTS assay to identify small molecule agonists of the constitutive androstane receptor (CAR) signaling pathway (AID 1224839); also: potency is read from the fitted curve at half-maximal effect; nearly all actives have a fitted effect of over 15% in size
Method in brief: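 HepG2-CYP2B6-hCAR cells, 2500/well, 4 h pre-incubation; compounds 15 conc.; PK11195 0.75 uM final; 24 h, 37 C/5% CO2; ONE-Glo luciferase read.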

[20] = at 92.4 µM (top of the series) unless noted

Sequence of Luciferin 4-monooxygenase (Photinus pyralis) (P08659 whole entry, looked up): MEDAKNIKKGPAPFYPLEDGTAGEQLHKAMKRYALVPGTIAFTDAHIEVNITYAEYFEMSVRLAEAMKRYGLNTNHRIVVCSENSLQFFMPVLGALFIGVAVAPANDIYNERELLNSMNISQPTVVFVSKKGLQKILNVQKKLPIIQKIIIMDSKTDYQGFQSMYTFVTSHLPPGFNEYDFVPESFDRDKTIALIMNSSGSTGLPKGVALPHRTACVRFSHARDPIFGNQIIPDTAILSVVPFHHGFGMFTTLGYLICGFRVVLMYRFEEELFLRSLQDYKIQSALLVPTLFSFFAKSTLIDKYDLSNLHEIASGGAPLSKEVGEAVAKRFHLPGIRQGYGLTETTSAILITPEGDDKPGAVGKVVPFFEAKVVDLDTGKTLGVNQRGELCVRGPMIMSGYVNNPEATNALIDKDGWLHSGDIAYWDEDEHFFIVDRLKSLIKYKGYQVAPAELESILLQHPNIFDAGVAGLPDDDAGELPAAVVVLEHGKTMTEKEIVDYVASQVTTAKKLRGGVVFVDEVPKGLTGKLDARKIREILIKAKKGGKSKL
Sequence of Thyrotropin receptor (Homo sapiens) (P16473 whole entry, looked up): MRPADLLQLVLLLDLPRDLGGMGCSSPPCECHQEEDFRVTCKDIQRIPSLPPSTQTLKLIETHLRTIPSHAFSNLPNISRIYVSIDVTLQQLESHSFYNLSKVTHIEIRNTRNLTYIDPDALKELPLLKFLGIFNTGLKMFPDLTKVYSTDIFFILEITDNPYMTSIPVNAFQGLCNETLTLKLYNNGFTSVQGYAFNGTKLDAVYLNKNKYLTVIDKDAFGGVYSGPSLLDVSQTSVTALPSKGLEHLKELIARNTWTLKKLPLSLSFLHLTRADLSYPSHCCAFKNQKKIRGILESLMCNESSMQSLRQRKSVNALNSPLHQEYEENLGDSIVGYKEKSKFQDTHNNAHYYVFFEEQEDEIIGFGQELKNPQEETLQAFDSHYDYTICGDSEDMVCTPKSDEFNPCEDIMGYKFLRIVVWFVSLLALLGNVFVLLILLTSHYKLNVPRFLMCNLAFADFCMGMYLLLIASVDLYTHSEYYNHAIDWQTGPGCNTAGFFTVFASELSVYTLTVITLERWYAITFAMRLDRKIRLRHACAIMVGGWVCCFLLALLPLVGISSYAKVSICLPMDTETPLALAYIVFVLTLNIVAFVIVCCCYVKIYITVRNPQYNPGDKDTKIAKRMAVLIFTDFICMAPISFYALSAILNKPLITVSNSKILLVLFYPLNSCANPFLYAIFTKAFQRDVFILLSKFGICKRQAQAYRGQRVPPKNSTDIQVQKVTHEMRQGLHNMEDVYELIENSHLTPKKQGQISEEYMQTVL
Sequence of Nuclear receptor subfamily 1 group I member 3 (Homo sapiens) (Q14994 whole entry, looked up): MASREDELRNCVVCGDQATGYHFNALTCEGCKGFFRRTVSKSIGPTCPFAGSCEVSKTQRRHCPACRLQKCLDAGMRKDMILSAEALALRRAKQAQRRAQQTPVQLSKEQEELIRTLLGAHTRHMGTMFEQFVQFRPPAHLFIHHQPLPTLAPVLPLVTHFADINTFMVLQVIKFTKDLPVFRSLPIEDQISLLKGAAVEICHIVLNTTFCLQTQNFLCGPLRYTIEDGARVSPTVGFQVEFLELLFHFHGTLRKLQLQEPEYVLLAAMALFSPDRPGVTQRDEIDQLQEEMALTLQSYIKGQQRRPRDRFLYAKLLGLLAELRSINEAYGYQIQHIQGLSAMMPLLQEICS

ClCCN1CCOCC1
inactive: Potency [1] | Potency [2] | Potency [3] | Potency [4] | Potency [5] | Potency [6] | Potency [7] | Potency [8] | Potency [9] | outcome [10] | Potency [11] | Potency [12] | activity change, positive = activation [13, 20] -2.74% | Potency [14] | Potency [15] | Potency [16] | Potency [17] | Potency [18]

FC(Cl)(Cl)Cl
inactive: Potency [1] | Potency [2] | Potency [3] | Potency [4] | Potency [7] | Potency [8] | Potency [9] | outcome [10] | Potency [11] | Potency [14] | Potency [15] | Potency [16] | Potency [17] | Potency [18]

COC(=O)N(C(=O)N1CO[C@@]2(C(=O)OC)Cc3cc(Cl)ccc3C2=N1)c1ccc(OC(F)(F)F)cc1
inactive: Potency [1] | Potency [2] | Potency [3] | Potency [4] | Potency [6] | Potency [8] | Potency [9] | outcome [10] | Potency [11] | activity change, positive = activation [13, 20] -47.5% | Potency [14] | Potency [16] | Potency [17] | Potency [18]
active: Potency [12] 8.35 µM

c1cc[c]([Sb]([c]2ccccc2)[c]2ccccc2)cc1
inactive: Potency [1] | Potency [2] | Potency [3] | Potency [7] | Potency [8] | outcome [10] | Potency [14] | Potency [16] | Potency [17] | Potency [18]
active: Potency [19] 15.4 µM | Potency [15] 54.9 µM

N#CC(Cl)Cl
inactive: Potency [1] | Potency [2] | Potency [3] | Potency [4] | Potency [6] | Potency [7] | Potency [9] | Potency [11] | activity change, positive = activation [13, 20] -30.9% | Potency [14] | Potency [16]

O=C(Cl)c1ccc(Cl)cc1
inactive: Potency [1] | Potency [2] | Potency [3] | Potency [4] | Potency [7] | Potency [8] | Potency [9] | outcome [10] | Potency [11] | Potency [14] | Potency [16] | Potency [18]

Clc1ccc(C(c2ccc(Cl)cc2)C(Cl)(Cl)Cl)cc1
17.4 µM (active) and inactive: Potency [5]
inactive: Potency [1] | Potency [2] | Potency [3] | Potency [4] | Potency [6] | activity change, positive = activation ([13]; at 42.5 µM (top of the series)) -17.1% | activity change, positive = activation ([13]; at 92.4 µM (top of the series)) -47.6% and -41.9% | Potency [14] | Potency [16]
active: Potency [8] 24.7 µM | Potency [9] 0.161 µM | Potency [11] 101 µM and 89.8 µM | Potency [12] 54.9 µM and 61.1 µM | Potency [15] 39.2 µM
